Screening results as filed in PubChem BioAssay.
TRHR enhancer = qHTS for Small Molecule Agonists and Allosteric Enhancers of Human TRH Receptor: Primary Screen for Enhancers | Thyrotropin-releasing hormone receptor (Homo sapiens), P34981 | TRHR cells, fluo-8 calcium fluorescence, EC20 TRH enhancement | enhancement, % at 2 µM | actives 0.66% (n = 360,000) | AID 493056, 2011; in the data active means enhancement above about 30%
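TRHR-expressing cells loaded with fluo-8 calcium dye were read kinetically (ex 480/em 530) during compound addition, then stimulated with an EC20 of TRH (10 nM final). Enhancement of the Gq-mediated intracellular calcium response was scored.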
TRPML1 ag = qHTS for Agonists of the Human Mucolipin Transient Receptor Potential 1 (TRPML1); Mucolipin-1 (Homo sapiens), Q9GZU1; TRPML1-expressing cells, Ca2+ dye fluorescence, FDSS; activation, % (concentration not given with the values); actives 0.12% (n = 410,000); in the data active means activation above about 50%; inconclusive means mostly about 30% to 49%
Target sequence (Q9GZU1 whole entry, looked up): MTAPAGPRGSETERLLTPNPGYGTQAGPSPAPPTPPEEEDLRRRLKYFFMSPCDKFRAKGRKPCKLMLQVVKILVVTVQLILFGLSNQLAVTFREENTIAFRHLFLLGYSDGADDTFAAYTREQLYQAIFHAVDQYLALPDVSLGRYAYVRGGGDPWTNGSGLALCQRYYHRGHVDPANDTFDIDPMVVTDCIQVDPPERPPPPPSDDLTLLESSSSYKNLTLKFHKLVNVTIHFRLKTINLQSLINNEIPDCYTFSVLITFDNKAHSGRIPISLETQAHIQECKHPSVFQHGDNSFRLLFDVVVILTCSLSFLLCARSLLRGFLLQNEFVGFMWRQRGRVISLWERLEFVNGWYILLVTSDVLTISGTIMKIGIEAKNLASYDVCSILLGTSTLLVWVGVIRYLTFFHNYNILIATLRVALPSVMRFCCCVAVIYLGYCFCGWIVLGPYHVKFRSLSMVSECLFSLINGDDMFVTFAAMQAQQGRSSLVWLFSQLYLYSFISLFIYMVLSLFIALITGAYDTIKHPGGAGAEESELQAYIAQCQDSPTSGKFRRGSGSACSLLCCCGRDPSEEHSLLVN
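Cells: TRPML1-DL, 1X Tet inducer, ~16 h at 37 degrees C/5% CO2. Dye: ABD Ca8 no-wash + quencher, 45-90 min RT. Read: 10 s baseline, compound add, 110 s agonist phase; 54-4 EC80 (4uM final), 110 s antagonist phase.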
TRHR ag = qHTS for Small Molecule Agonists and Allosteric Enhancers of Human TRH Receptor: Primary Screen for Agonists. Thyrotropin-releasing hormone receptor (Homo sapiens), P34981. activation, % at 2 µM. TRHR cells, calcium flux fluo-8, FDSS agonist mode. actives 0.18% (n = 360,000); in the data active means activation above about 30%
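TRHR-expressing cells loaded with fluo-8 calcium dye; 23 nL library compound pin-transferred, kinetic FDSS fluorescence (Ex 480/Em 530) recorded about 180 s for agonist-induced calcium release, before a 10 nM TRH EC20 addition for potentiator mode.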
TRPML1 inh = qHTS for Inhibitors of the Human Mucolipin Transient Receptor Potential 1 (TRPML1); TRPML1-inducible cells, Ca2+ dye fluorescence, FDSS; stronger effect = lower value; inhibition of EC80 agonist-evoked calcium signal; Mucolipin-1 (Homo sapiens), Q9GZU1; actives 0.02% (n = 390,000); activity change, negative = inhibition, % (test concentration not listed); in the data active means activity change below about -50%; inconclusive means between about -30% and that limit;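 further: stimulus is agonist 54-4 at its EC80 concentration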
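TRPML1-DL cells, Tet-induced overnight (~16 h, 37 °C) at 1,500 cells/well, were loaded with Ca8 no-wash dye plus quencher for 45-90 min at room temperature. Compounds were pinned during FDSS kinetic reading; agonist 54-4 at EC80 (4 uM final) then added.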
Numbers stand for hits; – = inactive; ? = inconclusive; · = no result given. Sampled rows, rich in hits. Any-hit rate of the full collection: about 0.81%.

SMILES	TRHR enhancer	TRPML1 ag	TRHR ag	TRPML1 inh
COc1ccccc1N1CCN(C2CCCN(C(=O)c3cc(C4CC4)on3)C2)CC1 (stereo not given)	–	–	–	-61
CN(C)c1ccc(/C=C(/C(=O)c2ccc(Cl)cc2Cl)n2cncn2)cc1	–	?	75	–
O=C(NCc1ccccc1Cl)c1nnc(CS(=O)(=O)c2ccccc2)o1	31	–	–	–
O=C(Cn1nc(-c2ccc(Cl)cc2)ccc1=O)N1CCN(c2ccccc2)CC1	32	–	–	–
COC(C(=O)C(O)C(C)O)C1Cc2cc3cc(OC4CC(OC5CC(O)C(O)C(C)O5)C(O)C(C)O4)c(C)c(O)c3c(O)c2C(=O)C1OC1CC(OC2CC(OC3CC(C)(O)C(O)C(C)O3)C(O)C(C)O2)C(O)C(C)O1 (stereo not given)	·	–	·	·
COc1ccc(/C=C/C(=O)Nc2ccc(-c3nnc4n3CCCCC4)cc2)c(OC)c1	34.6	–	–	–
CC(=O)Nc1ccc(NS(=O)(=O)c2cc(Br)cc3c2N(C(=O)C2CC2)CC3)cc1	–	–	–	–
CSc1nnc(C)c(/C=C/Nc2ccc(Cl)cc2)n1	–	–	31	–
O=C(c1ccc([N+](=O)[O-])cc1)N1CCC(n2nnc3cc(F)ccc32)CC1	40.4	–	–	–
CC(=O)Nc1ccc(S(=O)(=O)Nc2cccn(Cc3ccc(C)cc3)c2=O)cc1	32.6	–	–	–
CCCCCCCCCCCCCCCCCCN(CCCCCCCCCCCCCCCCCC)c1ccc(C=O)cc1	·	–	·	·
CCN(CC(=O)Nc1ccccc1OC)C(=O)CCc1ccccc1	39	–	–	–
CC(=O)Nc1ccc(S(=O)(=O)Nc2ccccc2N2CCOCC2)cc1	33.6	–	–	–
CCCCCc1ccc(OCCCC[n+]2ccccc2)c(CCCCC)c1	–	–	–	–
Cc1ccc(N=C2SC(C(=O)O)CC(=O)N2C)cc1C (stereo not given)	34	–	–	–
CC(C)(C)OC(=O)N1CCN(c2nc(-c3cccs3)nc3ccccc23)CC1	·	–	·	·
O=C(OCCN1C(=O)c2cccc3c(N4CCOCC4)ccc(c23)C1=O)c1ccc(Cl)cc1Cl	–	–	71.1	–
COc1ccc(Cl)cc1NC(=O)CN(C)C(=O)c1ccc(N2CCCCC2)c([N+](=O)[O-])c1	–	61	–	–
COc1cc(/C=C2/C(=O)NN(c3cccc(C)c3)C2=O)cc([N+](=O)[O-])c1O	–	–	–	–
CCC(=O)c1ccc(OC(=O)Cc2ccc(OC)cc2)cc1	38	–	–	–
CCOc1cccc(C2C=C(c3ccc4c(c3)OCO4)NC(c3cccc(Br)c3)N2)c1O (stereo not given)	·	–	·	·
COc1cc(OC)c(/C=C/c2ccncn2)c(OC)c1	·	–	·	·
O=C(CCCc1c[nH]c2ccccc12)N[C@@H](Cc1c[nH]c2ccccc12)C(=O)O	–	–	–	–
Cc1ccc(NC(=O)c2nc[nH]c2C(=O)N[C@@H](C)c2ccccc2)cc1	–	–	–	–
COC(=O)c1sc(NC(=O)C2CCCO2)c(C(=O)OC)c1C (stereo not given)	32	–	–	–
SMILES	TRHR enhancer	TRPML1 ag	TRHR ag	TRPML1 inh
O=C(COc1ccc2ccccc2c1)Nc1ccc(O)c(-c2nc3ccccc3o2)c1	·	–	·	·
Cc1ccc(C2C(C(=O)c3cccs3)=C(O)C(=O)N2c2nnc(C)s2)cc1 (stereo not given)	–	–	55.6	–
O=C1c2cccc3c(N4CCCCC4)ccc(c23)C(=O)N1CCO	–	?	68.8	–
S=C(Nc1ccccc1)NC1CCN(Cc2ccccc2)CC1	–	–	–	–
O=C(NCC(=O)N1CCN(c2ccccc2)CC1)c1ccc(Cl)cc1	–	–	–	-54
Cc1n[nH]c(C)c1N1C(=O)c2cccc3c(N4CCCCCC4)ccc(c23)C1=O	–	61.1	126.3	–
Cn1nccc1C(=O)Nc1sc2c(c1C#N)CCCC2	–	–	–	–
CC(=O)Nc1ccc(N2C(=O)c3cccc4c(O)ccc(c34)C2=O)cc1	35	72	199	–
CCN(CC)c1ccc(-c2nnc(SCC(=O)NCc3ccco3)n2C)cc1	·	–	·	·
COc1ccc(C(=O)c2sc3nc(C)cc(-c4cccs4)c3c2N)cc1	–	?	–	–
Cc1ccc(S(=O)(=O)N(C)CC(=O)N2CCCCCC2)cc1	33	·	–	·
O=C(C1=NN(c2ccccc2)C2C(=O)N(c3ccccc3Cl)C(=O)C12)c1ccccc1 (stereo not given)	–	?	58	–
Cc1c(C(=O)NCc2ccco2)oc2c(F)cccc12	37	–	–	–
O=C(CSc1ncnc2sc3c(c12)CCCC3)c1ccccc1	–	–	–	–
Cc1cc2c(s1)c1cnn(Cc3c(F)ccc(F)c3Cl)c(=O)c1n2C	–	·	–	·
CCN(Cc1cccc(OC)c1)CC1CCCN(CCc2cccc(OC)c2)C1 (stereo not given)	–	–	–	–
COc1ccccc1C1CC(c2cccc(NS(C)(=O)=O)c2)=NN1S(=O)(=O)c1ccccc1 (stereo not given)	30.7	–	–	–
OCC[N+]1(CCc2ccccc2)CCOCC1	·	–	·	·
CCCCCCc1cc2cc(C(=O)NCc3ccccc3)c(=N)oc2cc1O	–	–	–	–
CCOC(=O)C1CCN(Cc2oc(CO)cc(=O)c2O)CC1	30	–	–	–
Cc1cc(C)cc(OCC(=O)OCCN2C(=O)c3ccccc3C2=O)c1	39	–	–	–
CC(=O)c1c(C)n(C)c2ccc(OC(=O)c3ccco3)cc12	–	–	–	–
COc1cccc2c1C(=O)/C(=C\c1ccc(N(C)C)cc1)C2	·	62	·	·
CCc1ccc(NC(=O)CNC(=O)Cn2c(C)cc3ccccc3c2=O)cc1	–	–	–	–
COC(=O)c1ccc(NC(=O)c2nc(SCc3ccccc3F)ncc2Cl)cc1	·	–	·	·
SMILES	TRHR enhancer	TRPML1 ag	TRHR ag	TRPML1 inh
C[C@@H](NC(=O)c1nc[nH]c1C(=O)NCC(=O)OCc1ccccc1)c1ccccc1	30	–	–	–
CCN(CC)C(=O)C1CCCN(c2ccccc2[N+](=O)[O-])C1 (stereo not given)	37	–	–	–
COc1ccc(NC(=S)N2CCN(Cc3ccccc3)CC2)cc1	33.3	–	–	–
Nc1ncnc2c1nc(Sc1ccc(Cl)cc1)n2[C@H]1OC2COP(=O)(O)O[C@H]2[C@@H]1O (stereo not given in full)	·	–	·	·
CCN1C(=O)/C(=C/C=C2/SCCN2C)SC1=S	–	–	–	–
O=C(O)Cn1nc(-c2ccc(Cl)cc2)ccc1=O	–	–	–	–
CCN1CCN(Cc2oc(CO)cc(=O)c2O)CC1	–	–	–	–
Cc1ccc2nc(CSc3nnc(-c4ccco4)n3-c3ccccc3)cc(=O)n2c1	·	–	·	–
CNC(=O)c1sccc1SCc1ccc(Cl)cc1Cl	33	–	–	–
O=C(COc1ccc2c3c(c(=O)oc2c1)CCC3)Nc1ccc(CN2CCOCC2)cc1	33.0	–	–	–
CNC(=O)c1cc(-c2cccs2)on1	·	–	·	·
COCCn1c(C)cc(O)c(C(c2ccccc2OC)N2CCN(c3ccccc3)CC2)c1=O (stereo not given)	45.5	–	–	–
O=C(Nc1ccc2nc(N3CCOCC3)sc2c1)c1cc2ccccc2o1	·	–	·	?
